CYP2C9 activ – activators of human CYP2C9; recombinant CYP2C9, luciferin-H conversion, luminescence; active compounds read high; factor 1 = untreated enzyme, 0 = blocked; 96,000 compounds, 1.4% hits; activation factor at 5 µM; P11712;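 active = activation factor of 2 or more for CYP2C9 at a 5 µM dose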;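 also: 0 = sulfaphenazole-blocked wells and 1 = vehicle-only wells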
CYP2C9 inhib – human CYP2C9 inhibition; AID 777; 96,000 compounds, 20% hits; CYP2C9 Supersomes, luciferin-H conversion, luminescence; inhibition, % at 5 µM; P11712;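 active = blocking of liver enzyme CYP2C9 beyond about 50% at 5 µM, limit read from the data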
CYP2C19 inh – inhibitors of human CYP2C19. P33261. CYP2C19 Supersomes, luciferin-H EGE luminescence, 30 min. inhibition, % at 5 µM. 96,000 compounds, 21% hits;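 active = CYP2C19 inhibition above a set limit at 5 µM in the primary screen, cut at about 50% in these data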;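 also: plate controls were negative control wells for no effect and 2.5 mM tranylcypromine positive control for full effect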
Target sequence (P33261 whole entry, looked up): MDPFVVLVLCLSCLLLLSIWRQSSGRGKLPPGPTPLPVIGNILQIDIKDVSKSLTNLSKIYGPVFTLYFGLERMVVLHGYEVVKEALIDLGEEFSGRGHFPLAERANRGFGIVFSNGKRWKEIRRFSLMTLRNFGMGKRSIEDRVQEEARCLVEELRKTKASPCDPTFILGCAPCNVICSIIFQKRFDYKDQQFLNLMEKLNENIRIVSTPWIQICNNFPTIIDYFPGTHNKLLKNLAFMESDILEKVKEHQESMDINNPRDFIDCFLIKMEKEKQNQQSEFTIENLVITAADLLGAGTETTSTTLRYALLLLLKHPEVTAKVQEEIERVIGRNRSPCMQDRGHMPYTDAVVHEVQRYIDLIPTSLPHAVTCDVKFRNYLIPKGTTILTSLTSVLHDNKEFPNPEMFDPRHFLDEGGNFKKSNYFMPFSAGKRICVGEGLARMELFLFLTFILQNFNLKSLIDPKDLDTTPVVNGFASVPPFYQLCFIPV
CYP2C19 act – increases human CYP2C19 enzyme activity | P33261 | 96,000 tested, under 10 active | recombinant CYP2C19, luciferin-H EGE luminescence; active compounds read high; 0 = fully inhibited enzyme, 1 = untreated enzyme | activation factor at 5 µM | AID 1025;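 active = activation factor of at least 2 at 5 µM in the primary screen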;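 also: 0 = wells with 2.5 mM tranylcypromine and 1 = vehicle-only wells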
EphB4 ephrin blk – antagonists of human EphB4-ephrin-B2 interaction. P54760. EphB4 LBD / TNYL-RAW-Alexa532 peptide, fluorescence polarization. 97,000 compounds, 0.15% hits. inhibition, % at 7 µM;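 active = inhibition above the screen-wide mean inhibition plus 3 SD, cut at about 15% in these data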;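 also: 0% = DMSO wells and 100% = excess unlabeled TNYL-RAW peptide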
* hit, by the source's call; · = not tested or not shown. Sampled rows, rich in hits. Any-hit rate of the full collection: about 27%.

SMILES	CYP2C9 activ	CYP2C9 inhib	CYP2C19 inh	CYP2C19 act	EphB4 ephrin blk
COc1ccc(C(=O)CSc2nn3c(=O)c(C(C)(C)C)nnc3s2)cc1	0.7	27	14	0.9	1
CCc1cc2c(-n3nc(C)cc3C)ncnc2s1	·	·	·	·	-3
Cc1ccc(NC(=O)CSc2nnc(C)n2-c2ccccc2)cc1	·	·	·	·	-6
CCCCc1nc(NCCNC(=O)c2ccco2)c(C#N)c2c1CSC(C)(C)C2	0.1	93*	68*	0.3	-10
CNC(=O)c1cc2cc(OC)ccc2n1CCN(Cc1ccccc1)Cc1ccccc1	0.3	67*	92*	0.1	-7
O=S1(=O)CCN2C(=N1)Sc1c2ccc2c1CCCC2	1.2	-20	70*	0.3	·
CCC(=O)NC(=S)Nc1ccccc1OC	0.9	14	39	0.6	13
[O-]/[N+](=C/c1ccc(F)cc1)c1ccccc1	1.2	-20	-3	1	7
O=S(=O)(NCCSc1ccc(Cl)cc1)c1ccc2c(c1)OCCO2	0.4	63*	86*	0.1	3
CCn1nnnc1SCC(=O)c1cc(OC)ccc1OC	0.6	42	93*	0.1	·
CCCC(=O)Nc1nnc(Cc2ccccc2)s1	0.9	8	20	0.8	1
O=C(NCCN1CCOCC1)c1cnn2c(-c3ccccc3)cc(-c3ccccc3)nc12	0.6	36	57*	0.4	-2
O=C(Nc1ccccc1)c1cc(N2CCOCC2)nc2ccccc12	0.5	51*	20	0.8	-3
CC(=O)c1c(COC(=O)c2cccnc2)nc2ccccc2[n+]1[O-]	0.9	5	48	0.5	0
COC(=O)c1cc(COc2ccc3c4c(c(=O)oc3c2)CCCC4)c(C)o1	0.9	7	3	1	·
CCN1CCN(S(=O)(=O)c2ccc(OC)c(Br)c2)CC1	2.6*	-159	72*	0.3	8
CCN1CCCC1Cn1cnc2c([nH]c3ccc(C)cc32)c1=O (stereo not given)	1.1	-7	-10	1.1	5
CSc1nn(CCc2ccncc2)c(=S)s1	0.4	65*	97*	0	0
CCOC(=O)c1sc2cccc(F)c2c1N	1.2	-20	26	0.7	-5
N#Cc1c(NC(=O)c2ccc(Cn3cc(Br)cn3)o2)sc2c1CCCCCC2	0.4	58*	31	0.7	-1
COc1ccccc1C/C(N)=N/OC(=O)COc1ccc(C)cc1C	·	·	·	·	-1
CCCCOc1ccc(CSc2ncn[nH]2)cc1	0.3	73*	93*	0.1	1
CCCC(C(=O)NC1CCCC1)N(C(=O)Cn1nnc(-c2ccc(C)o2)n1)C1CCCC1 (stereo not given)	0.6	36	25	0.8	-10
O=c1c2c3c(sc2ncn1/N=C/c1ccc(Br)o1)CCCC3	1.1	-13	-14	1.1	-3
O=C1CSC(c2cccs2)N1c1ccccc1 (stereo not given)	0.8	21	55*	0.5	-5
SMILES	CYP2C9 activ	CYP2C9 inhib	CYP2C19 inh	CYP2C19 act	EphB4 ephrin blk
O=C1C(Cl)=C(N2CCOCC2)C(=O)N1CCc1ccccc1	1	2	88*	0.1	-3
CCC(Oc1ccccc1)C(=O)Nc1nc2c(s1)C(=O)CC(C)(C)C2 (stereo not given)	0.5	54*	12	0.9	2
Nn1c(SCc2cccc3ccccc23)nnc1-c1ccco1	2.6*	-164	36	0.6	-1
CCOC(=O)CN(C(=O)CSc1nnc(CNc2ccc(F)cc2)o1)c1ccccc1	0.2	78*	59*	0.4	-3
COc1ccc(-c2noc(CCC(=O)NCc3cccnc3)n2)cc1	0.3	74*	50*	0.5	·
CCn1c(SCc2nc3ccccc3c(=O)[nH]2)nnc1-c1cccnc1	1.1	-6	90*	0.1	-3
COc1ccc(CCNS(=O)(=O)c2ccc3c(c2)OCCO3)cc1OC	0.5	46	84*	0.2	-7
Nc1nc(CSc2ncn(-c3ccccc3)n2)cs1	0.8	18	82*	0.2	7
CCOc1ccc2nc(NC(=O)c3ccc(OC)c(S(=O)(=O)N4CCOCC4)c3)sc2c1	0.7	25	11	0.9	2
O=c1c2ccccc2nc2n1CCN2Cc1ccc(Cl)cc1	0.3	67*	74*	0.3	·
O=C(Cc1ccc(F)cc1)Nc1c2c(nn1-c1cccc(Cl)c1)CS(=O)C2 (stereo not given)	0.6	38	100*	0	3
Cc1cc(Nc2ccc(F)cc2)n2nc(C)nc2n1	1	1	-2	1	2
CC1(C)CC(=O)C2=C(C1)NC(SCC(=O)Nc1ccccc1)=C(C#N)C21CCCCC1	0.5	48	47	0.5	-3
CCn1c(SCC(=O)Nc2ccc3c(c2)OCO3)nc2c1c(=O)n(C)c(=O)n2C	0.6	37	15	0.8	-4
COc1ccc(N(C)C(=S)Oc2ccc(C(=O)Nc3ccccc3)cc2)cc1	0.8	18	4	1	2
O=S(=O)(NC1CCN(Cc2ccccc2)CC1)c1cccc(S(=O)(=O)N2CCOCC2)c1	0.7	31	54*	0.5	3
CCOC(=O)c1[nH]c2ccc(OC)cc2c1NC(=O)C(C)N1CCSCC1 (stereo not given)	0.2	84*	81*	0.2	0
COc1ccc(S(N)(=O)=O)cc1C(=O)NCCCN1CCN(c2cccc(Cl)c2)CC1	1	2	-4	1	-6
Cc1c(NS(=O)(=O)c2ccc3c(c2)n(C)c(=O)n3C)c(=O)n(-c2ccccc2)n1C	1	2	-19	1.2	3
CC(=O)Nc1ccc(N=Cc2nc(-c3ccc(C)cc3)oc2O)cc1	0.5	49	36	0.6	-4
CCCCc1cc(=O)oc2cc(C)cc(OCC(=O)O)c12	0.9	8	-24	1.2	·
CCC(C)N(C(=O)C(F)(F)F)C(C(=O)NC1CCCCC1)c1ccncc1 (stereo not given)	·	·	·	·	-4
COc1cc(CNc2ccc3c(c2)CCC3)cc(OC)c1O	1	-3	32	0.7	0
CCOc1ccccc1NC(=O)C1CCCCN1S(=O)(=O)c1ccc(F)cc1 (stereo not given)	2.9*	-188	64*	0.4	-5
CCOC(=O)Cc1cnc(NC(=O)c2ccccc2)s1	0.2	84*	94*	0.1	0
COc1cccc(NC(=O)c2ccc(NC(C)=O)cc2)c1	1.3	-34	-4	1	4
O=C(NCc1ccco1)c1ccccc1Nc1ccc(F)cc1	0.3	67*	89*	0.1	6
Cc1ccc2nc(-c3ccc(NC(=O)Cc4cccs4)cc3)[nH]c2c1	0.6	44	3	1	-2
O=C(Nc1cccc(Cl)c1N1CCCCC1)c1ccc2c(c1)OCCO2	0.3	65*	19	0.8	-5
Cc1nnc(SCCCN2C(=O)c3ccccc3C2=O)o1	0.7	28	60*	0.4	-1

Screens deposited in PubChem by several laboratories.
